# About 83,000 compounds went through this panel and 20% of them were active in at least one assay; those are over-represented in the sample as a whole.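 The endpoint reported here, percent growth, reads 100 for growth as untreated, 0 for no net growth and -100 for all cells dead.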 A number with no mark means an inactive call. Calls of active or inactive are those of the source. How the source made its calls: active means growth percent below 10; inactive means the rest.
# What was measured:
# Experiment in all cases: NCI-60 one-dose screen, 48 h (100 = growth as untreated, 0 = no growth, -100 = all killed)
# Settings in all cases: 10 µM
# DU-145 prostate = test system: DU-145 prostate
# K-562 leukemia = test system: K-562 leukemia
# MALME-3M melanoma = test system: MALME-3M melanoma
# MDA-MB-231 breast = test system: MDA-MB-231 breast
# SF-268 CNS = test system: SF-268 CNS
# SF-295 CNS = test system: SF-295 CNS
# SF-539 CNS = test system: SF-539 CNS
# UACC-257 melanoma = test system: UACC-257 melanoma
# M14 melanoma = test system: M14 melanoma
Structure (SMILES),growth (DU-145 prostate),growth (K-562 leukemia),growth (MALME-3M melanoma),growth (MDA-MB-231 breast),growth (SF-268 CNS),growth (SF-295 CNS),growth (SF-539 CNS),growth (UACC-257 melanoma),growth (M14 melanoma)
CC(C)C1=C[C@@]23CC[C@@H]4[C@](C)(CCC[C@]4(C)C(=O)NCc4ccccc4)[C@H]2C[C@@H]1[C@H]1C(=O)CCC(=O)[C@H]13,98.1%,55.7%,95.5%,86.5%,80.4%,83.1%,72.2%,77.6%,86.9%
O=C(CSc1nnc(-c2ccc3nc(-c4ccccc4)[nH]c3c2)o1)Nc1ccc(Cl)cc1,73.6%,16.7%,44%,27.4%,59.6%,-14.9% (active),23.4%,75.3%,39.7%
O=C(CNc1nc(-c2ccccc2)cs1)Nc1cccc([N+](=O)[O-])c1,-98.6% (active),8.88% (active),-90.5% (active),-88.7% (active),-57.7% (active),-94.2% (active),-100% (active),-71.5% (active),-87.6% (active)
CC(=O)NS(=O)(=O)c1ccc(NC(=O)CSC2=NC(c3ccccc3)C(C(C)=O)=C(C)N2)cc1 (stereo unspecified),120%,104%,103%,110%,107%,101%,107%,106%,107%
C/C(=C\c1ccc(O)cc1O)c1ccc2ccc(O)cc2[o+]1,25.8%,72.7%,56.8%,39.6%,116%,80.6%,72.4%,84%,73.3%
COc1ccc(-c2cc(C(=O)N=Nc3c(O)[nH]c4ccc(F)cc34)c3ccccc3n2)cc1,74.7%,25.2%,25.3%,6.12% (active),47.9%,104%,39.5%,109%,74.4%
O=C(CSc1nnc(-c2ccc3nc(-c4ccc(Cl)cc4)[nH]c3c2)o1)Nc1ccc(Br)cc1,11.7%,5.15% (active),-81% (active),-97.3% (active),0.811% (active),-89.4% (active),-95.2% (active),-12.9% (active),-84.4% (active)
N#Cc1ccc(-c2nn(-c3ccc(C(=O)O)cc3)cc2CNc2cc(Cl)cc(Cl)c2)cc1,65.4%,43.7%,80.1%,80.2%,53.3%,38.4%,30.6%,60.2%,34.5%
O=C(NO)c1ccc(CNc2nc(-c3ccccc3)c3ccccc3n2)cc1,10.2%,9.84% (active),-34.4% (active),-21.8% (active),7.8% (active),-49% (active),1.02% (active),1.34% (active),9.54% (active)
CN(C)c1ccc(/C=C/c2nc3ccccc3c(=O)n2CC(=O)Nc2ccc(Cl)cc2)cc1,36.7%,68.7%,15.5%,35.1%,58.5%,27.9%,-63.6% (active),78.7%,65.2%
O=C(Nc1cccc(C(F)(F)F)c1)c1cncc(C#Cc2cnc3cccnn23)c1,22.6%,8.07% (active),28%,27.9%,46.4%,63.5%,31.9%,83.6%,35.5%
N#Cc1ccc(-c2nn(-c3ccc(C(=O)O)cc3)cc2CNc2ccc(Cl)cc2)cc1,97.6%,69.4%,102%,90.6%,78.6%,63.3%,80.1%,97.8%,83.4%
Cc1ccc(-c2nc(Nc3ccccc3C(=O)O)c3ccccc3n2)cc1,19.4%,17.6%,19.6%,35.4%,11.2%,5.81% (active),21.3%,28.6%,12.6%
O/N=C(\CSc1nnc(-c2c[nH]c3ccccc23)n1-c1ccccc1)c1ccc(Cl)cc1,-30.9% (active),6.93% (active),11.1%,-54.5% (active),-49% (active),14.1%,29.5%,44.3%,-47.3% (active)
C=C[C@@]12CN3CC[C@]1(O)[C@@](C(=O)OC)(CO2)c1[nH]c2ccccc2c1C3,68.3%,33.9%,95.5%,76.9%,85.3%,71%,71.9%,49.7%,64.4%
O=C(NO)c1ccc(Cn2ccc3c(Nc4ccccc4)ncnc32)cc1,20%,12.1%,-4.38% (active),-30.6% (active),30.8%,-67.5% (active),-80% (active),26.5%,10.5%
CC1(c2ccccc2)NC(=O)N(CC(=O)Nc2ccc(C(=O)/C=C/c3ccc(Br)cc3)cc2)C1=O (stereo unspecified),59.8%,14.5%,72.9%,54.3%,30.9%,37%,39.9%,48.4%,23.3%
O=c1c2ccccc2nc(COc2ccccc2)n1/N=C/c1ccc(N2CCCC2)cc1,94.7%,73.4%,115%,89.2%,115%,94.2%,93.6%,108%,101%
CN(C)c1nc(NCCNS(=O)(=O)c2ccc(C(=O)/C=C/c3ccccc3)cc2)nc(Nc2ccc(F)cc2)n1,26.3%,10.8%,36.5%,17.7%,32.4%,23.1%,26.7%,54.8%,5.05% (active)
COc1cc2c3c(n(CCCNCCO)c(=O)c2cc1OC)-c1nc2c(cc1C3=O)OCO2,6.05% (active),10.7%,46.7%,1.28% (active),19.1%,-8.95% (active),-57.1% (active),80.2%,23.7%
CC(=O)Nc1ccc(-c2cn(-c3cccc(C(=O)Nc4ccc(F)c(C(F)(F)F)c4)c3)nn2)cn1,42.5%,10.9%,2.13% (active),-4.26% (active),68.8%,29.4%,22.7%,90.4%,62.6%
OCCCNc1oc(-c2ccccc2)nc1[P+](c1ccccc1)(c1ccccc1)c1ccccc1,8.36% (active),11.1%,-26% (active),-8.13% (active),6.17% (active),2.62% (active),4.68% (active),-10.3% (active),10.1%
COc1ccc(/C(CSc2nnc(-c3c[nH]c4ccccc34)n2-c2ccccc2)=N/O)cc1,43%,18.7%,73.1%,60.7%,48.5%,21%,57.3%,50.1%,28.9%
CCOC(=O)N/C(=C1/OCCN1C)[P+](c1ccccc1)(c1ccccc1)c1ccccc1,93%,41.2%,71%,59.9%,103%,88.1%,78.1%,27.8%,90.9%
COc1cnc2c(c1)C(=O)c1c-2n(CCCNC(C)C)c(=O)c2cc(OC)c(OC)cc12,16.4%,5.04% (active),88.7%,23.1%,41.8%,13.3%,-63% (active),90.1%,45.3%
O=C(CSc1nnc(-c2c[nH]c3ccccc23)n1-c1ccccc1)Nc1ccc(C(=O)/C=C/c2ccccc2Cl)cc1,82%,55.9%,64.6%,78%,66.5%,72%,42.6%,107%,87.7%
COc1cc(/C=C/C(=O)c2ccc(NC(=O)CSc3nnc(-c4c[nH]c5ccccc45)n3-c3ccccc3)cc2)cc(OC)c1OC,79.6%,28.6%,95.2%,64.2%,85.4%,74.3%,60.8%,106%,81.1%
Nc1cc(-c2cccc(C(=O)NCc3ccc4c(c3)OCO4)c2)ccn1,101%,74.4%,99.3%,102%,91.5%,90.7%,93%,106%,108%
COc1cc(NC(=O)CSc2nnc(-c3ccc4nc(-c5ccc(Cl)cc5)[nH]c4c3)o2)cc(OC)c1OC,73.8%,31.3%,66.5%,75.2%,76.1%,48%,43.7%,94.4%,69.5%

# Reference: PubChem BioAssay (NCI)
